The record followed here is PubChem BioAssay AID836 (Columbia University Molecular Screening Center, 2007).

The structures appear in SMILES notation. Hit rate of the full screen: of about 91,000 compounds, about 160 (0.18%) were called active. This is one part of a sample in which actives are shown more often than they occur. Values without a mark were called inactive.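 Rule for the calls: active = inhibition above the batch mean plus 3 SD and confirmed as a hit by visual image inspection (cut at about 30% in these data, passing the limit was not always enough); inconclusive = above the inhibition threshold but rejected on visual inspection; inactive = the rest.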

The nature of this assay: disruptors of actin filament network in HUVEC – imaging, phalloidin staining, high-content imaging, primary screen (AID 836). As to conditions: HUVEC TNFa F-actin phalloidin imaging, at 2 µM, hits give high values.
As to `CC(Oc1ccc(-c2ccccc2)c(F)c1)c1ccn(S(=O)(=O)c2cccc3ccccc23)n1` (stereo not given), the inhibition is 1.3%.
The figure for `Cc1ccc(-c2nnc(C)c(N3CC(C)OC(C)C3)n2)cc1` (stereo not given) is 9.5%; for `Cc1ccc2nc(Nc3ccccc3O)nc(-c3ccccc3)c2c1` it is -0.7%.
The same measure for `O=C(CNC(=O)c1ccccc1)NCC(=O)OCc1ccc(Cl)cc1`: -29.4%.
The same measure for `CC(=O)N1Cc2ccccc2CC1C(=O)O` (stereo not given): -11.9%; for `C=CCNC(=O)c1sc(SC)cc1-c1ccc(Cl)cc1`: 7.4%.
For `CCOC(=O)N1CCN(c2c(NCCCN3CCCC(C)C3)c(=O)c2=O)CC1` (stereo not given), the inhibition was 8.2%.
The same measure for `COc1ccc(Oc2c(Cl)cnn(-c3ccccc3)c2=O)cc1`: -7.9%; for `COc1cc(C(=S)N2CCOCC2)cc(OC)c1OC(=O)c1cc([N+](=O)[O-])c(C)c([N+](=O)[O-])c1`: -7.7%.
The same measure for `O=C(CSCc1ccc([N+](=O)[O-])cc1)NCCSCc1ccccc1`: -4.8%.
The same measure for `CN(C)Cc1ccccc1C1(O)c2ccccc2CSc2ccccc21` (stereo not given): -10.2%; for `COC(=O)c1c(CCl)noc1C(=O)NC(C)C`: -7%; for `COc1ccc(/C=N/Nc2nc3ccccc3c(=O)[nH]2)cc1`: 0.1%.
Turning to `O=C(NN1C(=O)C2C3C=CC(C4CC34)C2C1=O)c1ccc(Cl)cc1` (stereo not given), the inhibition was -3.8%.
Regarding `Cc1c(Br)c([N+](=O)[O-])nn1C(C)C(=O)Nc1nccs1` (stereo not given), the inhibition was 7.3%.
The figure for `O=c1oc2c(Cl)cc(Cl)cc2cc1-c1nnc(Nc2ccccc2F)s1` is 5%.
The figure for `O=C(Nc1nc(-c2ccncc2)cs1)C1COc2ccccc2O1` (stereo not given) is 55.6% (active).
With `Cc1cc(OC(=O)c2ccc(Cl)cc2)cc(=O)n1C`, the inhibition was 2.4%.
For the compound `O=C(Cn1ccc([N+](=O)[O-])n1)NCc1cccs1`, the inhibition was -5.1%.
The figure for `CCCCOC(=O)NCN1C(=O)C2C3C=CC(C3)C2C1=O` (stereo not given) is 11.5%.
For `CCC(=O)NC(NCC1CCCO1)C(Cl)(Cl)Cl` (stereo not given), the inhibition was -23.7%.
As for `N=c1oc2ccccc2cc1C(=O)N/N=C/c1ccccc1`, the inhibition was -3.7%.
The same measure for `CC(C)c1ccc(/C=C/C(=O)NNC(=O)c2cccnc2)cc1`: 1.1%; for `O=C(NC1CCCCC1)c1cc([N+](=O)[O-])ccc1N1CCOCC1`: -40.7%; for `CCn1c(SC)nc(O)c(C(c2ccc(OC)c(O)c2)c2c(O)nc(SC)n(CC)c2=O)c1=O`: 10.2%.
